# The source made the active and inactive calls.
# Test: plasmodial surface anion channel blockers, osmotic lysis – cell-based, P. falciparum Indochina, OD700, 18 h, primary screen (AID 1157)
# Details: P. falciparum Indochina infected erythrocytes, osmotic lysis OD700, 18 h; higher = more signal, called active from +8 up or from −8 down
row,SMILES,z-score
1,C=CCC1=C[C@H]2[C@H]([C@@H]3C=C[C@]2(CC=C)C(=O)[C@]32CO2)[C@@]2(CO2)C1=O,-1.87 (inactive)
2,Cc1ccc(S[C@]2(C(=O)O)CC(=O)N(Cc3ccccc3)[C@@H]2c2ccc(CO)cc2)cc1,-0.707 (inactive)
3,CCCNC(=O)[C@@H]1c2ccccc2C(=O)N(Cc2cc(F)cc(C(F)(F)F)c2)[C@H]1c1ccc(CO)cc1,-0.73 (inactive)
4,O=C1c2ccccc2[C@](Cc2ccccc2I)(C(=O)O)[C@H](c2ccc(CO)cc2)N1C1CCCCC1,-0.339 (inactive)
5,[N-]=[N+]=NCc1ccccc1C[C@]1(C(N)=O)N=C(c2ccc(OCCCO)cc2)O[C@H]1c1ccccc1CN=[N+]=[N-],2.86 (inactive)
6,CO[C@H]1COC(=O)[C@H](C)NC(=O)CC=C[C@@H](C)[C@H](NS(=O)(=O)c2ccc(C)cc2)COC(=O)[C@@H](OCc2ccccc2)C=C[C@@H]1C,-0.14 (inactive)
7,COC(=O)c1c(CC[C@@H](CO)NC(=O)N[C@H](Cn2cc(-c3cncn3C)nn2)C(C)C)oc(C(C)=O)c1C(=O)OC,-0.519 (inactive)
8,C=C(COC)/C(=C/C[C@@H](OC(C)=O)c1cccc(OCCO)c1)c1cc(C(=O)OC)ccc1OC,-1.44 (inactive)
9,CC(C)[Si]1(C(C)C)O[C@@H](c2ccccc2)c2cc(C3CC3)nc(-c3ccc(Oc4ccccc4)cc3)c21,-0.812 (inactive)

# Test: S6 kinase pathway phospho-S6 level changes – cell-based, A549, cytoblot, luminescence, serum-stimulated, primary screen (AID 1158);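 further: serum-stimulated A549 lung adenocarcinoma cells; signal is phosphorylated S6 detected by cytoblot immunostaining with HRP secondary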
# Details: 5 h, higher = more signal
row,SMILES,z-score
1,C=CCOC(=O)[C@@H]1[C@H]2C(=O)O[C@H](c3ccccc3)[C@H](c3ccccc3)N2[C@H](c2ccc(OCCOC(=O)[C@H]3C[C@H]4C(=O)N5CCC[C@H]5C(=O)N4[C@H]3c3ccc(O)cc3)cc2)[C@@]12C(=O)Nc1ccccc12,0.557
2,C[C@@H]1CC[C@H]2C(=O)N3[C@@H](CC[C@@H](C)[C@@H]3c3cccc(N4CCOCC4)c3)C(=O)N2[C@H]1c1cccc(N2CCOCC2)c1,0.348
3,COc1ccc(-c2ccccc2[C@@H]2N[C@H](C(=O)O)CC[C@H]2C)cc1,0.305
4,CN1CCC(CCCO)=CC1C1CC1 (stereo not drawn),0.591
5,C=CCC(OC(C)=O)[C@@H]1[C@@H](N(Cc2cc3ccccc3o2)C(=O)c2ccc(C)cc2)c2cc(OCCCO)ccc2N1C(=O)c1ccc2ccccc2n1 (stereo partly drawn),0.469
6,C[C@H]1COC(=O)[C@H](Cc2ccccc2)NC(=O)[C@@H](C)COC(=O)[C@H](Cc2ccccc2)NC1=O,1.58
7,CCN1C(C)=C(C(=O)OC)[C@@H](c2ccccc2)N2C(=O)[C@@]3(C(=O)OC)O[C@@]12[C@@H]1C(=O)N(c2ccccc2)C(=O)[C@@H]13,0.422
8,CCCC/C=C/[C@H]([C@@H](O)Cc1ccccc1)N(CC#Cc1ccccc1)Cc1ccccc1Br,0.108
9,Cc1ccc(S[C@]2(C(=O)NCCCN(C)C)CC(=O)N(C3CCCCC3)[C@@H]2c2ccc(CO)cc2I)cc1,1.72
10,CO[C@@H]1COC(=O)[C@H](C)NC(=O)CC=C[C@@H](C)[C@H](NS(=O)(=O)c2ccc(C)cc2)COC(=O)CC=C[C@@H]1C,0.225
11,C=CCNC(=O)[C@H]1[C@@H]2C(=O)O[C@@H](c3ccccc3)[C@@H](c3ccccc3)N2[C@@H](c2ccccc2OCCO)[C@]12C(=O)N(C(=O)OCCOC)c1ccc(C#CCC(C(=O)OC)C(=O)OC)cc12,2.23
12,CC(=O)NCCCC[C@@H]1NC(=O)[C@@H]2C[C@H](C(=O)NCCCCCCN(C)C)[C@H](c3ccc(O)cc3)N2C1=O,-0.0253
13,O=C(NCC(O)CO)[C@]1(Cc2ccccc2)N=C(c2ccc(OCCCO)cc2)O[C@@H]1c1ccccc1 (stereo partly drawn),0.807
14,C[C@H]1NC(=O)[C@@H](C)NC(=O)[C@@]23C(=O)N[C@@H](Cc4ccccc4)C2[C@H](C)[C@@]2(C)O[C@H]2C3/C=C/C/C=C\CNC1=O (stereo partly drawn),0.52
15,CC(C)N1CC=CC23O[C@@H]4/C=C\CCCOC(=O)C4[C@H]2C(=O)N(CCO)[C@@H]3C1=O (stereo partly drawn),0.54
16,C=CC[C@]1(C(=O)O)N=C(c2ccc(OCCCO)cc2)O[C@H]1c1ccccc1,0.663
17,CC(C)CNC(=O)[C@@]1(C)c2ccccc2C(=O)N(Cc2ccc(OC(F)(F)F)cc2)[C@H]1c1ccc(CO)cc1,0.181
18,CO[C@H]1COC(=O)[C@H](Cc2ccccc2)NC(=O)CC=C[C@@H](C)[C@H](OC)COC(=O)CC=C[C@@H]1C,0.501
19,C=C(COC)/C(=C/C[C@@H](OC(=O)c1ccncc1)c1ccc(OCCO)cc1)c1cc(C(=O)OC)ccc1OC,0.866

# — PubChem BioAssay
